# About 14,000 (4.5%) of roughly 310,000 compounds showed an effect of 50% or more. The effect is printed as a negative number. The full list was thinned out, with strong results kept by preference.
# Molecular target: human ether-à-go-go-related gene (hERG) potassium channel (human, UniProt Q12809)
# Experiment: primary screen, population patch clamp on CHO cells stably expressing hERG; higher = less effect of the substance
# 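Further: peak tail current of the secondary pulse compared with the same well before compound.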
# Sequence of human ether-à-go-go-related gene (hERG) potassium channel (Q12809 whole entry, looked up): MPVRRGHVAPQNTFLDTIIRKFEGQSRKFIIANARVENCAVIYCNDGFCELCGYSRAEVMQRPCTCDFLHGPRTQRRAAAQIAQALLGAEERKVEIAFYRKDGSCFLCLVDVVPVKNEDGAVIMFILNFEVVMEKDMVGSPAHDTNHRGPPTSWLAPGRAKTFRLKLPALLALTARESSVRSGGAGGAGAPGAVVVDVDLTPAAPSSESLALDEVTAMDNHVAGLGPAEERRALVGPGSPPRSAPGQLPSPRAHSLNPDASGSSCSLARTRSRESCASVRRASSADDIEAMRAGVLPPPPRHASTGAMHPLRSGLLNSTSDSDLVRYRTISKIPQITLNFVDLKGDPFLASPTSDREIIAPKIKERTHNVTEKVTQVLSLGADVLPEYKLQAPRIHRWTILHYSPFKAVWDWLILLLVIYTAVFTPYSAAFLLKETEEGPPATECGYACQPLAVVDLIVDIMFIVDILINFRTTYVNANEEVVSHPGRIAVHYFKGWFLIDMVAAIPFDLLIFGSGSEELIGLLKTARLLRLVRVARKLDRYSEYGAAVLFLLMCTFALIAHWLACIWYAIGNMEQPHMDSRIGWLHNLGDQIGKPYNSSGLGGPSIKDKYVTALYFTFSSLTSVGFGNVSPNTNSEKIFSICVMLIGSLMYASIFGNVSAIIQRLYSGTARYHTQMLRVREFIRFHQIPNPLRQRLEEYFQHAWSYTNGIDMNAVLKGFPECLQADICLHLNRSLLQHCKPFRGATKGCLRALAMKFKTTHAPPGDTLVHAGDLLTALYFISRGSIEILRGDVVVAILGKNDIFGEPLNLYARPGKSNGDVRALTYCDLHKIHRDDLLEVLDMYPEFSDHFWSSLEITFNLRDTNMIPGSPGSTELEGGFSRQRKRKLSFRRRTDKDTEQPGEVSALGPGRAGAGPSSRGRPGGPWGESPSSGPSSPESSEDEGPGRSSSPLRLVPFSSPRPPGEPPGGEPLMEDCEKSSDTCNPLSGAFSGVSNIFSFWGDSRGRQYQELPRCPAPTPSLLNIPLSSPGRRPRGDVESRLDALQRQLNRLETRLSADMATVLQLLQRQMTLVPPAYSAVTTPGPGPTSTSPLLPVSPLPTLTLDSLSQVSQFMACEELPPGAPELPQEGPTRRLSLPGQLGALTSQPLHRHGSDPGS
row,Compound,"hERG current change (%, negative = inhibition) at 10uM [%]"
1,CCCC(c1nnnn1CCOC)N1CCN(c2nc3ccccc3s2)CC1 (stereo not drawn),-66.2
2,CCOC(=O)c1c([N+](=O)[O-])c(C)[nH]c(=O)c1C#N,21.1
3,O=C(c1cc(-c2ccncc2)nc2ccc(Br)cc12)N1CCN(c2ccccn2)CC1,-37.2
4,Cc1ccc(C2(CCNCc3ccc(N(C)C)cc3)CCOC(C(C)C)C2)cc1 (stereo not drawn),-64.1
5,Br.CC(=O)Nc1ccc(-c2csc(N/N=C\c3ccncc3)n2)cc1,4.43
6,Cn1cc(S(=O)(=O)N2CCCC2)cc1C(=O)N1CCN(c2ccccc2)CC1,-35.8
7,CC(=O)c1ccc(N2CCN(C(=O)c3cc4c(-c5ccccc5F)nn(C)c4s3)CC2)cc1,-20.7
8,Cc1ccn2cc(CNC(=O)c3ccc(Br)o3)nc2c1,-38.6
9,Cc1cccc(CSCCNC(=O)CN(c2cc(C)cc(C)c2)S(C)(=O)=O)c1,-23.9
10,OCCC1CN(CC(c2ccccc2)c2ccccc2)CCN1C1CCCC1 (stereo not drawn),-71.2
11,COc1ccc(C(=O)Nc2nc3ccccc3[nH]2)cc1S(=O)(=O)N1CCCC1,-52.8
12,CC(NS(C)(=O)=O)C(c1cccs1)N1CCN(c2ccc(F)cc2)CC1 (stereo not drawn),-11.4
13,O=C(COc1ccc(-n2cnnn2)cc1)Nc1ccc(F)c(F)c1F,5.48
14,Cc1ccc(NC(=O)c2ccc(Br)o2)cc1S(=O)(=O)N(C)C,-54.7
15,Cc1ccc(-c2noc(CCC(=O)Nc3ccc4c(c3)OCO4)n2)cc1,3.68
16,CN1CCN(C(=O)c2ccccc2N(Cc2ccccc2)S(=O)(=O)c2ccccc2)CC1,-8.4
17,COc1ccc(N2CCN(C(=O)c3ccc4c(c3)[nH]c(=S)n3c5ccccc5nc43)CC2)cc1,16.7
18,Cc1nn(C)c(C(=O)N2CCN(C(=O)c3ccco3)CC2)c1[N+](=O)[O-],8.95
19,CCOC(=O)Cn1c(-c2ccccc2)ccc(C#N)c1=O,8.28
20,CCn1nnc(-c2ccccc2NC(=O)c2ccc(-n3cnnn3)cc2)n1,-21.9
21,OCc1nc2ccccc2n1CCCOc1ccc(Br)cc1,-36.8
22,O=S(=O)(c1ccccc1)c1cnn(-c2ccccc2)c1-c1ccc(F)cc1,-0.19
23,CC(=O)Nc1ccc(S(=O)(=O)NCc2ccccn2)cc1,9.6
24,CC(C)N1CCc2c(sc(NC(=O)CCS(=O)(=O)c3ccccc3)c2C(N)=O)C1.Cl,-26

row,Compound,"hERG current change (%, negative = inhibition) at 10uM [%]"
1,CCCSc1cc(=O)n(-c2ccccc2)nc1C(=O)O,15.7
2,COc1ccc(C(=O)C2CCCN(Cc3c(F)ccc(F)c3F)C2)c(OC)c1 (stereo not drawn),-30.9
3,CSc1cccc(NC(=O)CCS(=O)(=O)c2cccc3nonc23)c1,-15.1
4,O=C(COc1ccc(Cl)cc1)Nc1cc2c3c(c1)CC(=O)N3CCC2,-57.1
5,CCOC(=O)C1CCN(S(=O)(=O)Cc2ccc(Cl)cc2)CC1,1.25
6,Cc1ccc(NC(=O)NNC(=O)c2cc3ccccc3cc2O)c(C)c1,27.4
7,CC(C)(C)c1ccc(C(=O)NC2CCN(Cc3ccccc3)CC2)cc1,-65.3
8,Cc1cc(-c2n[nH]c(=S)n2/N=C/C=C/c2ccccc2)n[nH]1,6.76
9,CCC(=O)N1CCc2cc(S(=O)(=O)NC(C(=O)NCc3ccccc3)C(C)C)ccc21 (stereo not drawn),13.2
10,CC(C)[C@H](NC(=O)c1ccccc1F)C(=O)Nc1ccc2c(c1)OCO2,5.82
11,CCN(CC)C(=O)c1c2c(nc3ccccc13)-c1ccccc1CC2,-12.6
12,O=S(=O)(c1cccc(S(=O)(=O)N2CCC(n3nnc4ccccc43)CC2)c1)N1CCCCC1,-55.7
13,CCOc1ccccc1N1CCN(Cc2ccc(OC)c(OC)c2OC)CC1,-51.9
14,COc1ccc(C(=O)NC2CCN(C(=S)Nc3cccc(C)c3C)CC2)cc1,0.204
15,CC(=O)Oc1cc2c(cc1Cl)C(c1cccs1)CC1(CC(C)(C)NC(=S)N1)O2 (stereo not drawn),9.77
16,CC1(C(=O)Nc2nc3ccccc3s2)CC1(Br)Br (stereo not drawn),13.5
17,CN(C)C=O.CN(C)c1ccc(/C=C/c2nc3ccccc3c(=O)n2-c2ccc(C(=O)O)cc2)cc1,19.8
18,COc1ccccc1C1CCN(Cc2ccc(C)cc2)CC1,-90
19,CN(C)S(=O)(=O)N1CCC(Oc2cccc(C(=O)NC3CCOC3)c2)CC1 (stereo not drawn),2.63
20,O=C(O)c1ccccc1OC(=O)C12CC3CC(CC(C3)C1)C2,18.1
21,COc1ccc(/C(N)=N/OC(=O)c2ccc(OC)c([N+](=O)[O-])c2)cc1OC,-65
22,COc1ccc(OCC(O)CN(C)C(=O)C(C)Oc2ccccc2)cc1 (stereo not drawn),6.31
23,CCC1CCCCN1CC(=O)c1c(C)[nH]c2cc(C)ccc12 (stereo not drawn),-27.7
24,COc1ccccc1CCN1CCCC(CN(C)Cc2ccc(OCCO)cc2)C1 (stereo not drawn),-40.8

row,Compound,"hERG current change (%, negative = inhibition) at 10uM [%]"
1,CCn1c(Cc2ccccc2)nnc1SCC(=O)Nc1ccc(S(N)(=O)=O)cc1,2.13
2,O=C(NCc1ccccc1)C1=C[C@@H](c2ccc3c(c2)OCO3)C[C@@H](OCc2ccc(CO)cc2)O1,-25
3,CCn1c(SCC(=O)NC2CCS(=O)(=O)C2)nnc1-c1ccccc1 (stereo not drawn),5.49
4,S=C1SCN(Cc2cccnc2)CN1Cc1cccnc1,-20.9
5,Cc1ccc2ncnc(NCCCN3CCOCC3)c2c1,-13.6
6,O=C(Nc1ncn[nH]1)c1ccc(S(=O)(=O)N2CCOCC2)cc1,-5.88
7,CCOC(=O)c1ccc(NC(=O)C2CC(=O)N(c3ccc4c(c3)OCCO4)C2)cc1 (stereo not drawn),10.7
8,Cc1[nH]c(C)c(S(=O)(=O)N2CCN(c3cccc(C(F)(F)F)c3)CC2)c1C(=O)N1CCCCC1,-1.72
9,CCOC(=O)c1cc2c(=O)n3cccc(C)c3nc2n(CCOC)c1=NC(C)=O,-16.3
10,Cc1ccc(Cn2nnc3c(=O)[nH]c(C4CCCN(S(=O)(=O)c5ccccc5F)C4)nc32)cc1 (stereo not drawn),12.2
11,CC(=O)c1ccc2c3c(cccc13)CC2,2.96
12,O=C(NNC(=O)c1csc(N2CCOCC2)n1)c1ccc(=O)[nH]c1,6.26
13,CCN1CCN(Cc2cc(=O)oc3ccc(Cl)cc23)CC1,-15
14,Cc1nc(SCC(=O)NC2CC2)c2c(C)c(C)sc2n1,6.21
15,COCCSc1ccccc1C(=O)Nc1ccncc1,16.4
16,COc1ccc(CNC(=O)C2CCN(c3nc(OC)nc(OC)n3)CC2)cc1,-65.1
17,CCN(c1ccccc1)S(=O)(=O)c1ccc(OCC(=O)N2CCCC2)cc1,-10.4
18,O=C(CNC(=O)Cc1cccc2ccccc12)NCc1ccccc1F,14.8
19,COc1cc(CN2CCc3ccc(NC(=O)CCc4ccccc4OC)cc3C2)ccc1O,-37.3
20,CCC(=O)c1c[nH]c(C(=O)NCCc2ccccn2)c1,3.31
21,O=C(C1=C[C@H](C2CC2)C[C@H](OCCCCO)O1)N1CCN(Cc2ccccc2)CC1,-12.5
22,N#Cc1ccc(CSc2ccc(S(=O)(=O)N3CCCC3)cn2)cc1,-67.2
23,COc1ccccc1CNC(=O)CCc1nc2ccccc2c(=O)[nH]1,-1.26
24,COc1ccc(C(=O)Nc2cc([N+](=O)[O-])ccc2N2CCCC2)cc1,-1.57

row,Compound,"hERG current change (%, negative = inhibition) at 10uM [%]"
1,Cc1cc(C)cc(N(CC(=O)Nc2ccc(Br)cc2)S(=O)(=O)c2c(C)[nH]c(=O)[nH]c2=O)c1,-76.4
2,COCC(C)n1c(-c2ccc3c(c2)NC(=O)CO3)csc1=Nc1ccc(OC(F)F)cc1 (stereo not drawn),2.76
3,Cn1c(SCC(=O)N2CCCC2)nc2cccnc21,16.9
4,COc1ccc(C(O)(CCN2CCCCC2)C2CCCCC2)cc1.Cl (stereo not drawn),-27.4
5,Cc1ccc(Cl)cc1NC(=O)CN1CCN(S(=O)(=O)N2CCOCC2)CC1,-64.3
6,Cc1cc(NS(=O)(=O)c2ccc(NC(=O)N[C@H](C(=O)O)C(C)C)cc2)no1,29.3
7,COC(=O)[C@@H]1C[C@@]2(O)[C@H](O)[C@H](O)[C@H](O)C[C@H]2N1Cc1ccc(C(F)(F)F)cc1,13.2
8,O=C(c1sccc1Br)N1CCN(Cc2ccc3c(c2)OCO3)CC1,-11
9,N/C(=N\OC(=O)/C=C/c1ccccc1)c1ccccc1,3.82
10,CCC(CO)NCC(O)COCc1ccc2c(c1)OCO2 (stereo not drawn),10.1
11,c1csc(-c2nc(NCC3CCCO3)c3ccccc3n2)c1 (stereo not drawn),-20.5
12,CCN(CC)C(=O)CSc1nnc(-c2cccs2)n1Cc1ccco1,-11
13,Cc1ccccc1N(CC(=O)NCC1CCCO1)C(=O)C1(C)CC(=O)N=C2C=CC=CN21 (stereo not drawn),-1.4
14,COC(=O)c1[nH]c2ccccc2c1NC(=O)C(C)N1CC(C)OC(C)C1 (stereo not drawn),5.31
15,Br.COc1ccccc1NS(=O)(=O)c1cc(N2Cc3ccccc3C2=N)ccc1N1CCOCC1,-73.3
16,C1CCc2c(nc3nnnn3c2N2CCOCC2)C1,-3.03
17,CC1=CC(=O)CC(C)(C)C1(O)/C=C/C(C)=C/C(=O)O (stereo not drawn),5.43
18,Cc1ccc(CN2CCC(CNC(=O)C3CCCN(c4ncnc5c4nc4n5CCCCC4)C3)CC2)cc1 (stereo not drawn),-45
19,CC1=C(C(=O)NCCN2CCN(C)CC2)C2(CCC(C)CC2)OC1=O (stereo not drawn),6.17
20,CN1CCN(c2ccc([N+](=O)[O-])cc2C(=O)c2ccc(Br)cc2)CC1,-69.5
21,COc1ccc(N2CCN(CC(O)c3c[nH]c4ccc(OC)cc34)CC2C)cc1 (stereo not drawn),-68.1
22,COCc1ccc(C(=O)NC2CC(C)(C)Cc3c2cnn3-c2ccc(OC)cc2)o1 (stereo not drawn),-29.3
23,CC1CCCC(C)N1C(=O)CN1C(=O)c2ccccc2S1(=O)=O (stereo not drawn),3.3
24,CCc1ccccc1NC(=O)CN1CCN(CC(=O)Nc2ccc(-c3ccccc3)cc2)CC1,-53.3
